# Measured values from PubChem BioAssay (NCATS).
# Values without a mark were called inactive. Results filed as inconclusive are left out. Entries that show only a call come without a potency. Calls of active or inactive are those of the source. Unless noted, calls come from the whole dose curve; as a rule, active = well fitted curve in the direction sought with a large enough effect; inconclusive = small, poorly fitted or top-dose-only effect, or another doubt; inactive = no such curve, though single readings can be large; an effect the other way counts as inactive or inconclusive.
# Legend:
# [1] = target: ATP-dependent 6-phosphofructokinase (Trypanosoma brucei brucei) (UniProt O15648); experiment: qHTS Assay to Find Inhibitors of T. brucei phosphofructokinase: hit validation (AID 492961);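 note: luminescence reports ADP formed as PFK phosphorylates fructose-6-phosphate with ATP; series mostly up to about 51 µM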
# ATP-dependent 6-phosphofructokinase (Trypanosoma brucei brucei), sequence (O15648 whole entry, looked up): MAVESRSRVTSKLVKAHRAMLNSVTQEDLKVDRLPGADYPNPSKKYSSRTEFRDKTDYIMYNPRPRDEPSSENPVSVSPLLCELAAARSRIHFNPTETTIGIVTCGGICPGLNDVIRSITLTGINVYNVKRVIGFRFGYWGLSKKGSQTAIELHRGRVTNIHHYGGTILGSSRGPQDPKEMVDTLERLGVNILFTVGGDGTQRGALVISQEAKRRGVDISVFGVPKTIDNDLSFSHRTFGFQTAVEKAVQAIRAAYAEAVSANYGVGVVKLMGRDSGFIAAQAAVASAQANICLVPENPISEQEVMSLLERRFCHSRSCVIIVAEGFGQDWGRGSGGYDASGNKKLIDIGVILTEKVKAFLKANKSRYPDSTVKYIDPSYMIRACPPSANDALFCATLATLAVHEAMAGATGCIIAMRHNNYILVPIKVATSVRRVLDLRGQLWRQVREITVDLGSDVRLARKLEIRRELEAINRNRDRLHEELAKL
# How it was run: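 Compounds titrated; %activity normalized to 0x and 1x enzyme controls, curve-fitted. Readout: ADP-Glo luminescence after 45 min room-temperature reaction of 1.25 nM PFK, 0.1 mM ATP, 0.5 mM F6P, pH 8.0.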
# [2] = qHTS Assay for Identification of Small Molecule Inducers of Hypoxia Response (AID 2120; active = well fitted curve in the direction sought with a large enough effect in the signal ratio, with a control signal flat, not every such curve was filed as active; the % refers to the signal ratio)
# How it was run: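 Cell-based qHTS for reporter induction: hypoxia response element controlled beta-lactamase in ME-180 cells. Compounds incubated 17 h at 37 degrees C; activity from blue/green (460/530 nm) ratio, inducers ranked by AC50.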
# [3] = target: Ubiquitin carboxyl-terminal hydrolase 1 (Homo sapiens) (UniProt O94782); experiment: Inhibitors of USP1/UAF1: Pilot qHTS (AID 504865);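 note: rhodamine fluorescence freed from ubiquitin-rhodamine substrate followed over time; top concentration of the series differs between compounds; nearly all actives have a fitted effect of over 35% in size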
# Ubiquitin carboxyl-terminal hydrolase 1 (Homo sapiens), sequence (O94782 whole entry, looked up): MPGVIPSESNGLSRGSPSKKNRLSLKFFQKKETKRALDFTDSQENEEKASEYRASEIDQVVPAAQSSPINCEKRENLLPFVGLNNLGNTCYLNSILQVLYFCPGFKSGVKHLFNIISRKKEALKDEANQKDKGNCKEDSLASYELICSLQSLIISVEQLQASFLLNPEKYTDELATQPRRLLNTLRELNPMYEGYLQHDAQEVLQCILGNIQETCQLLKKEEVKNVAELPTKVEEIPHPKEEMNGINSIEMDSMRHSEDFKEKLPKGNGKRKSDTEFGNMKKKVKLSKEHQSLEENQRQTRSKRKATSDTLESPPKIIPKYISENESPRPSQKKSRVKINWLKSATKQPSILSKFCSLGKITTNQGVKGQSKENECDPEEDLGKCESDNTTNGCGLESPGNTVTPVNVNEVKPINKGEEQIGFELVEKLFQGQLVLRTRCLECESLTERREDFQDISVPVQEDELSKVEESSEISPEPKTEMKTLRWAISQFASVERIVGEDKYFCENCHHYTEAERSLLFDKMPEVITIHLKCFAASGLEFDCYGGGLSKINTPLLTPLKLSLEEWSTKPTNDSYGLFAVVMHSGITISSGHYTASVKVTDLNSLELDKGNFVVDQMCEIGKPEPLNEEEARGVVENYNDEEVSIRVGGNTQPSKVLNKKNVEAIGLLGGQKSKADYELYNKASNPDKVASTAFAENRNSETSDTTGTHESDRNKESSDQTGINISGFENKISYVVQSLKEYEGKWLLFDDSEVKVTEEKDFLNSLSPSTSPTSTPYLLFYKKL
# How it was run: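 USP1/UAF1 complex (1nM) preincubated with compound 15 min at room temperature, then Ub-Rho substrate (150nM final) added. Fluorescence read kinetically at 480/540 nm, 6 reads every 60 seconds. Buffer: 50mM HEPES pH 7.8, 0.5mM EDTA, 0.1 mg/ml BSA, 1mM TCEP, 0.01% Tween-20.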
# [4] = target: Estrogen receptor (Homo sapiens) (UniProt P03372); experiment: qHTS assay for small molecule antagonists of estrogen receptor alpha signaling (AID 588513; active = well fitted curve in the direction sought with a large enough effect in the signal ratio, with a control signal flat, not every such curve was filed as active; the % refers to the signal ratio)
# Estrogen receptor (Homo sapiens), sequence (P03372 whole entry, looked up): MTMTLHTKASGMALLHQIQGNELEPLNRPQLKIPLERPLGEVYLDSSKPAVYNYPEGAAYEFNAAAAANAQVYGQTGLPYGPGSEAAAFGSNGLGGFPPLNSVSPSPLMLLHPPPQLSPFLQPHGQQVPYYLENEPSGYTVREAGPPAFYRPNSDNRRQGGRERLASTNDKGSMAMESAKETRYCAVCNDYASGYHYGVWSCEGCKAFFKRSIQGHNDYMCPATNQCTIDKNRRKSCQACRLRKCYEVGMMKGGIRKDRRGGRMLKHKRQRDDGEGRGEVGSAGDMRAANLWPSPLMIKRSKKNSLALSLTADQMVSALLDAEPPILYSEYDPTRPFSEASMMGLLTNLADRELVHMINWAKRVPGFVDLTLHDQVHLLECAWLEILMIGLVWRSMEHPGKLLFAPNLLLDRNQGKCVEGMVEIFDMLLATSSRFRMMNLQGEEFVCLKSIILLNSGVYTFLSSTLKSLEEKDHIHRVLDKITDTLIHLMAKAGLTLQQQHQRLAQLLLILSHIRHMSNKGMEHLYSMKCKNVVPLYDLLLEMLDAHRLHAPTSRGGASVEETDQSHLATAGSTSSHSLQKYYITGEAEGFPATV
# How it was run: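 ER-alpha-UAS-bla GripTite HEK 293 cells in medium with 2% charcoal/dextran-treated FBS were preincubated 4 h at 37 C, dosed with compound (1:2 titration), stimulated with 0.5nM 17-beta-estradiol for 18 h, then read by CCF4 beta-lactamase fluorescence.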
# [5] = target: Estrogen receptor (Homo sapiens) (UniProt P03372); experiment: qHTS assay for small molecule agonists of estrogen receptor alpha signaling (AID 588514; calls by dose curve; note: nearly all actives have a fitted effect of over 70% in size)
# How it was run: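 Efficacy is expressed against 20 nM 17-beta-estradiol (100%) and DMSO basal (0%); EC50 from Hill equation. Assay: beta-lactamase reporter in ER-alpha-UAS-bla HEK 293 cells, 18 h compound incubation, CCF4 detection.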
# [6] = target: Bile acid receptor (Homo sapiens) (UniProt Q96RI1); experiment: qHTS assay for small molecule antagonists of farnesoid X receptor signaling (AID 588526; calls by dose curve)
# Bile acid receptor (Homo sapiens), sequence (Q96RI1 whole entry, looked up): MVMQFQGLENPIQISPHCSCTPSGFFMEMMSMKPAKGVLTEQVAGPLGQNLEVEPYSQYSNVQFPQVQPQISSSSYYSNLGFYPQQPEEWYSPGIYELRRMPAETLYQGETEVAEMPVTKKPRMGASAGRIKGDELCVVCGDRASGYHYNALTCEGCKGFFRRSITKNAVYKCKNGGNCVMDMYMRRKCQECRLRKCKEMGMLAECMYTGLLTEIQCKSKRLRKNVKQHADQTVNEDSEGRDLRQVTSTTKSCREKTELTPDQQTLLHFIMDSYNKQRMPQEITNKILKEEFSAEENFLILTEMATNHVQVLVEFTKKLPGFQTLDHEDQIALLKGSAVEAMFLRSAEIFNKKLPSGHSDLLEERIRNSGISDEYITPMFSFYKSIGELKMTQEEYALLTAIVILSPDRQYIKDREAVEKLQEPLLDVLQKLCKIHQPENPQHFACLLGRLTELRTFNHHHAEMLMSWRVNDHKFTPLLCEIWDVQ
# How it was run: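 Antagonist mode: titrated compounds tested against chenodeoxycholic acid stimulation (normalized to 50 uM CDCA and DMSO) in GeneBLAzer HEK293T cells for 16 h. Beta-lactamase read by CCF4 fluorescence; IC50 from Hill fits.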
# [7] = target: Androgen receptor (Homo sapiens) (UniProt P10275); experiment: qHTS assay for small molecule agonists of androgen receptor signaling (AID 588515; active = well fitted curve in the direction sought with a large enough effect in the signal ratio, with a control signal flat; the % refers to the signal ratio); details: AR-UAS-bla HEK293, beta-lactamase ratio, agonist 16 h; hits give high values
# Androgen receptor (Homo sapiens), sequence (P10275 whole entry, looked up): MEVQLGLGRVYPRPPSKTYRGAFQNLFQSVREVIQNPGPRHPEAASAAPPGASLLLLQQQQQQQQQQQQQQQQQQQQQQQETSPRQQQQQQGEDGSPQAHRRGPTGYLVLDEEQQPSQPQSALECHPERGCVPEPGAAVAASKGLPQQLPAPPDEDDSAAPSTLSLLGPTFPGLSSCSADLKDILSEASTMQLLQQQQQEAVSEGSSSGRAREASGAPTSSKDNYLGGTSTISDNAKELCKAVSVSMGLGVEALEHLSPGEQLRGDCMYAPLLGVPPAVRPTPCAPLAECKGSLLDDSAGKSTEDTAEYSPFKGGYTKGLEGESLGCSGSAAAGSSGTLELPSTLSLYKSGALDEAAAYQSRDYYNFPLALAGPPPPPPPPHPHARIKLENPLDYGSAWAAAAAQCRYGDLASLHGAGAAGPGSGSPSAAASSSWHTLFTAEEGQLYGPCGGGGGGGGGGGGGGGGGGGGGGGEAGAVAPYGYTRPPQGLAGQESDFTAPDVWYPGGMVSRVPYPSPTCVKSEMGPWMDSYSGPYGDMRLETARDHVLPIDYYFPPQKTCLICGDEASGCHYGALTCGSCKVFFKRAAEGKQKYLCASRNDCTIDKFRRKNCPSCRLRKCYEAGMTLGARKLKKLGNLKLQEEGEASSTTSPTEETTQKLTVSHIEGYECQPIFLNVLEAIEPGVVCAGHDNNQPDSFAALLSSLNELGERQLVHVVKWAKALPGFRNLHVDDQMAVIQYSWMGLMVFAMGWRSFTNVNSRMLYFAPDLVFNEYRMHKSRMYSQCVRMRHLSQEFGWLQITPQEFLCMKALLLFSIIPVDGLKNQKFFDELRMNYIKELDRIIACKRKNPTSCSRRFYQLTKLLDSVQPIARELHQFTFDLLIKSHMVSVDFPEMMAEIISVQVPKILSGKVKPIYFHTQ
# How it was run: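 Stimulation of an AR-responsive β-lactamase reporter in GripTite HEK293 cells was measured after 16 h compound exposure at 37 °C, via CCF4 fluorescence after 2 h RT. EC50 from Hill fits, normalized to R1881 at 30 nM.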
# [8] = target: Androgen receptor (Homo sapiens) (UniProt P10275); experiment: qHTS assay for small molecule antagonists of androgen receptor signaling (AID 588516; active = well fitted curve in the direction sought with a large enough effect in the signal ratio, with a control signal flat, not every such curve was filed as active; the % refers to the signal ratio)
# How it was run: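 AR-UAS-bla-GripTite HEK 293 cells (2000/well, 5 h at 37 C) received compound titrations, then R1881 at 10 nM final; after 16 h at 37 C, CCF4 dye 2 h RT, beta-lactamase fluorescence read; IC50 from Hill fits.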
# [9] = target: Ferritin light chain (Equus caballus) (UniProt P02791); experiment: qHTS Validation Assay for Identification of Novel General Anesthetics (AID 2323); note: series mostly up to about 77 µM
# Ferritin light chain (Equus caballus), sequence (P02791 2-175 limits assumed): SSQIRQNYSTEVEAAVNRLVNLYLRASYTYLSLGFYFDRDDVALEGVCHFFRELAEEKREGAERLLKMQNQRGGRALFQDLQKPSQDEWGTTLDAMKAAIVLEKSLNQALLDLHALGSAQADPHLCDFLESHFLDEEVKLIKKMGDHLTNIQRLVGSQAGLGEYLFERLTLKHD
# How it was run: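 Competitive displacement of profluorescent 1-aminoanthracene (1-AMA, 50% saturated solution in PBS) from 10 uM horse-spleen apoferritin. Compounds incubated 10 min at room temperature; fluorescence read at 380 nm excitation/535 nm emission, normalized to free 1-AMA and complex, fitted with four-parameter Hill equation.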
# [10] = target: ATP-dependent DNA helicase Q1 (Homo sapiens) (UniProt P46063); experiment: qHTS Validation Assay for Inhibitors of RecQ-Like Dna Helicase 1 (RECQ1) (AID 2353)
# How it was run: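 RECQ1T1 50 nM; forked duplex (20 bp + 30-nt ss tails) 200 nM, ATP 2 mM final; pH 8.0, 2 mM MgCl2, 2.5 ug/ml poly(dI-dC); 15 min compound preincubation; discontinuous kinetic read over 2 h at RT.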
# [11] = Validation screen for small molecules that induce DNA re-replication in MCF 10A normal breast cells (AID 463097); note: nearly all actives have a fitted effect of over 60% in size
# How it was run: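 Readout: Hoechst nuclear fluorescence intensity, 405 ex / 500-530 em, by scanning plate imager; re-replication scored as increase in nuclei with elevated DNA content. Cells exposed to compound 48 hr, 37 C, 5% CO2 beforehand.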
# [12] = Quantitative high throughput screen for delayed death inhibitors of the malarial parasite plastid, 96 hour incubation (AID 488745);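 note: luciferase-expressing P. falciparum in erythrocytes at 2% hematocrit and 0.1% parasitemia; series mostly up to about 29 µM; nearly all actives have a fitted effect of over 70% in size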
# How it was run: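 Readout is firefly luciferase luminescence from an integrated reporter in P. falciparum; lower signal marks inhibited growth. Cultures at 2% hematocrit and 0.1% parasitemia were treated with compound across two generations (96 h, 37 C, 5% CO2).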
# [13] = Quantitative high throughput screen for delayed death inhibitors of the malarial parasite plastid, 48 hour incubation (AID 488752); note: nearly all actives have a fitted effect of over 65% in size
# How it was run: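 First, compound was pinned into RPMI 1640 medium containing 0.5% Albumax. Next, reporter-parasite-infected erythrocytes were added to 2% hematocrit and 0.1% parasitemia. After 48 h at 37 C under 5% CO2, luciferase detection reagent was added and luminescence read.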
# [14] = target: M-phase phosphoprotein 8 (Homo sapiens) (UniProt Q99549); experiment: qHTS Validation Assay for Inhibitors for MPP8 Chromodomain Interactions with Methylated Histone Tails (AID 488949);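 note: AlphaScreen signal from MPP8 chromodomain bound to biotinylated H3K9me3 peptide; top concentration of the series differs between compounds; nearly all actives have a fitted effect of over 55% in size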
# How it was run: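 MPP8 (50 nM) was preincubated with biotinylated H3(1-18)K9me3 peptide (50 nM) in PBS pH 7.4, 0.01% Tween-20 for 30 min at room temperature, then with compounds for 30 min; binding was detected by AlphaScreen.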
# [15] = target: Transient receptor potential cation channel subfamily V member 1 (Homo sapiens) (UniProt Q8NER1); experiment: HTS Assay for Compounds that Act as Enhancers of the Vanilloid Receptor 1 (AID 488979)
# How it was run: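 TRPV1 cells loaded with Fluo-8 calcium dye; compound added and Ca2+ signal (ex 480/em 520 nm) followed 3 min, then capsaicin at EC20 added and read 2 more min to detect enhancement.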
# [16] = target: Thyrotropin receptor (Homo sapiens) (UniProt P16473); experiment: qHTS Assay for Antagonists of the Thyroid Stimulating Hormone Receptor (AID 488980); note: series mostly up to about 58 µM
# Thyrotropin receptor (Homo sapiens), sequence (P16473 whole entry, looked up): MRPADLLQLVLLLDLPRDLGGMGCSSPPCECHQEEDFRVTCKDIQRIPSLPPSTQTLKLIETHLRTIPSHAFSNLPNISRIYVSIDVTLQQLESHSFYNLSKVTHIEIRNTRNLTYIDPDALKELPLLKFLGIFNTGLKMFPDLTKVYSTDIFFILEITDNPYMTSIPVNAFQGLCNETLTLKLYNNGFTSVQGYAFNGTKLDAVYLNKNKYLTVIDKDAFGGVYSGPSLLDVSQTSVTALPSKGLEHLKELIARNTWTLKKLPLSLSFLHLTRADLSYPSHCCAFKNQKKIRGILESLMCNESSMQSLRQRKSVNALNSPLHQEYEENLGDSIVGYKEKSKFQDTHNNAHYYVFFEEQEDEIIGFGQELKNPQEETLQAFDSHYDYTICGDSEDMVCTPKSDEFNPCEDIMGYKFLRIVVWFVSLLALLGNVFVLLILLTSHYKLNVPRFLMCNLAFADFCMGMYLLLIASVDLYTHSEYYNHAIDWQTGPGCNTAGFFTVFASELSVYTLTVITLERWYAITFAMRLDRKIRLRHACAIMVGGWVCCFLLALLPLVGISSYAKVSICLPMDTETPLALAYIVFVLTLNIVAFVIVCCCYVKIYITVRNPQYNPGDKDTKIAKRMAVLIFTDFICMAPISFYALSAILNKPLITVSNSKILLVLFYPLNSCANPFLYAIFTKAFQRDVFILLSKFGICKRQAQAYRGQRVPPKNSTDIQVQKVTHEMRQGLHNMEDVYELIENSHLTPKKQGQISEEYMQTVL
# How it was run: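 HEK293 cells transfected with human TSHR, suspended in HEPES-buffered HBSS with 70 uM RO 20-1724, were treated with compounds plus TSH at EC80 (4 nM final). cAMP was measured by competitive HTRF (cryptate anti-cAMP antibody, cAMP-d2 acceptor).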
# [17] = target: Thyrotropin-releasing hormone receptor (Homo sapiens) (UniProt P34981); experiment: qHTS for Small Molecule Agonists and Allosteric Enhancers of Human TRH Receptor: Validation Screen for Agonists (AID 493127;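 active = calcium activation more than 3 SD above the typical response in the agonist read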;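 note: intracellular calcium rise by fluo-8 fluorescence before TRH EC20 addition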); details: TRH receptor agonist cell assay; at 2 µM; hits give high values
# Thyrotropin-releasing hormone receptor (Homo sapiens), sequence (P34981 whole entry, looked up): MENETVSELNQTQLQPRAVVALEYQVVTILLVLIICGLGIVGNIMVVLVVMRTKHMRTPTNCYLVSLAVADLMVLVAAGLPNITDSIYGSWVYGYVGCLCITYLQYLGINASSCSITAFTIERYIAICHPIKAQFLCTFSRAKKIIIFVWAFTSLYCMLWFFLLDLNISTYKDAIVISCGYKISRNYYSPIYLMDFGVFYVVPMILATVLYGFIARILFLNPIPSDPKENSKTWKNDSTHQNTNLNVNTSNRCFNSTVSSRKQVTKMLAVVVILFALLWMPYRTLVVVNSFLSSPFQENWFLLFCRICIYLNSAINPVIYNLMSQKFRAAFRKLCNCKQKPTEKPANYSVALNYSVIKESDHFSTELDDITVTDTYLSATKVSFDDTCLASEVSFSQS
# How it was run: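 Compounds are added by online pintool to dye-loaded TRHR cells while fluorescence is recorded every second. A rise in calcium signal during the agonist read marks activation; a later 10 nM TRH addition (EC20) serves the separate enhancer mode.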
# [18] = target: Galactokinase (Homo sapiens) (UniProt P51570); experiment: qHTS Validation Assay for Inhibitors of Human Galactokinase (GALK) (AID 493189)
# Galactokinase (Homo sapiens), sequence (P51570 whole entry, looked up): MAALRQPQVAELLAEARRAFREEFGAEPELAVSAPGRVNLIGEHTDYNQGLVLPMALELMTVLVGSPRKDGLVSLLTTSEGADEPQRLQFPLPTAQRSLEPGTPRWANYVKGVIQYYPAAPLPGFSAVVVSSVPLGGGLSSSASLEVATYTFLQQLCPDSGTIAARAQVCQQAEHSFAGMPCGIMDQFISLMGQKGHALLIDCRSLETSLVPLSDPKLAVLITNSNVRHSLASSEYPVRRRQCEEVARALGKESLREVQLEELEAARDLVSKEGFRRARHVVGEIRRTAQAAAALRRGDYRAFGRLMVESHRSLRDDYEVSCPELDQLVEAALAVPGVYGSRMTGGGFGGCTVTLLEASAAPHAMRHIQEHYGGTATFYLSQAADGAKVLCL
# How it was run: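 GALK (5 nM) with 35 uM ATP and 100 uM galactose in HEPES pH8.0, MgCl2, NaCl, DTT, BSA; 1 h at room temperature. Residual ATP read by Kinase-Glo Plus luminescence after 10 min.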
# [19] = Validation screen for small molecules that induce DNA re-replication in SW480 colon adenocarcinoma cells (AID 504364)
# How it was run: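 Image-based qHTS: compounds were incubated with SW480 cells for 48 hr, nuclei stained with Hoechst, and per-nucleus fluorescence intensity scanned to flag cells with excess DNA content.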
structure (smiles),measurement,setting,value
c1ccc2[nH]ccc2c1,outcome,[1],inactive
CC(=O)Nc1ccccc1,outcome,[2],inactive
same,outcome,[1],inactive
same,Potency,[3],inactive
same,outcome,[4],inactive
same,outcome,[5],inactive
same,outcome,[6],inactive
CCCC(O)C(CC)CO (configuration not stated),outcome,[2],inactive
same,outcome,[1],inactive
same,Potency,[3],inactive
same,outcome,[4],inactive
same,outcome,[5],inactive
C=CCNC(N)=S,outcome,[2],inactive
same,outcome,[1],inactive
same,Potency,[3],inactive
O=C1C(c2[nH]c3ccccc3c2O)=Nc2ccccc21,outcome,[2],inactive
same,outcome,[6],inactive
COc1ccc(O)cc1,outcome,[2],inactive
same,outcome,[1],inactive
same,Potency,[3],inactive
same,activation,[7],-4.19%
same,outcome,[8],inactive
FC(F)(F)C(Cl)Br (configuration not stated),outcome,[2],inactive
same,outcome,[1],inactive
same,outcome,[4],inactive
same,outcome,[5],inactive
CN1C(C)(C)CCCC1(C)C,outcome,[9],inactive
same,outcome,[10],inactive
same,outcome,[11],inactive
same,outcome,[12],inactive
same,outcome,[13],inactive
same,outcome,[14],inactive
same,outcome,[15],inactive
same,outcome,[16],inactive
same,activation,[17],0.688%
same,outcome,[18],inactive
same,outcome,[19],inactive
same,Potency,[3],inactive
CC(=O)Oc1cccc(C)c1,outcome,[1],inactive
CC(=O)Nc1cccc(O)c1,outcome,[2],inactive
same,outcome,[1],inactive
same,Potency,[3],inactive
same,outcome,[4],inactive
same,outcome,[5],inactive
CC(=O)OCC(COC(C)=O)OC(C)=O,outcome,[2],inactive
same,outcome,[1],inactive
same,Potency,[3],inactive
O[C@@H]1CO[C@H]2[C@@H]1OC[C@@H]2O,outcome,[1],inactive
CC(=O)SC[C@@H](Cc1ccccc1)C(=O)NCC(=O)OCc1ccccc1,outcome,[1],inactive
CN(C/C=C/C#CC(C)(C)C)Cc1cccc2ccccc12,outcome,[1],inactive
COc1cc(O)cc(O)c1,outcome,[1],inactive
O=C(c1ccccc1)C(O)c1ccccc1 (configuration not stated),outcome,[2],inactive
same,outcome,[1],inactive
same,Potency,[3],inactive
Nc1ccc(C(=O)Oc2ccccc2)c(O)c1,outcome,[1],inactive
CC(C)CCOC(=O)c1ccc(N(C)C)cc1,outcome,[1],inactive
CCOC(=O)c1cccnc1,outcome,[1],inactive
CN1C[C@@H]2C[C@H]1CN2c1cc2c(cc1F)c(=O)c(C(=O)O)cn2C1CC1,outcome,[1],inactive
CC(CN(C)C)C(C)(O)Cc1ccc(Cl)cc1 (configuration not stated),outcome,[1],inactive
O=C1c2cccc(O)c2C(=O)c2c(O)cccc21,outcome,[2],inactive
same,outcome,[1],inactive
same,Potency,[3],inactive
CC(=O)Nc1ccc(C(=O)O)cc1,outcome,[2],inactive
same,outcome,[1],inactive
same,Potency,[3],inactive
same,outcome,[4],inactive
same,outcome,[5],inactive
Cc1cc(=O)[nH]c(=S)[nH]1,outcome,[2],inactive
same,outcome,[1],inactive
same,Potency,[3],inactive
same,outcome,[4],inactive
same,outcome,[5],inactive
same,outcome,[6],inactive
CCCNC(C)(C)COC(=O)c1ccccc1,outcome,[1],inactive
Cc1cc(O)cc(C)c1Cl,outcome,[1],inactive
O=S1(=O)OC(c2ccc(O)cc2)(c2ccc(O)cc2)c2ccccc21,outcome,[1],inactive
CC(=O)Nc1ccc(OCCOCCOc2ccc(NC(C)=O)cc2)cc1,outcome,[1],inactive
CNCc1ccccc1,outcome,[1],inactive
Cc1c(NC(=O)c2cccnc2)c(=O)n(-c2ccccc2)n1C,outcome,[1],inactive
Cc1cc(C)nc(NS(=O)(=O)c2ccc(N)cc2)n1,outcome,[2],inactive
same,Potency,[3],inactive
same,outcome,[6],inactive
O=C1c2ccccc2C(=O)C1c1ccc(Br)cc1,outcome,[1],inactive
CCCCCC(N)=O,outcome,[2],inactive
same,outcome,[1],inactive
same,Potency,[3],inactive
CCCCCCCC(=O)OCC(COC(=O)CCCCCCC)OC(=O)CCCCCCC,outcome,[2],inactive
same,outcome,[1],inactive
same,Potency,[3],inactive
same,outcome,[4],inactive
same,outcome,[5],inactive
same,outcome,[6],inactive
CCN(CC)C(=O)c1cccc(C)c1,outcome,[2],inactive
same,outcome,[1],inactive
same,Potency,[3],inactive
same,outcome,[4],inactive
same,outcome,[5],inactive
same,outcome,[6],inactive
O=C(O)CCC(=O)O,outcome,[1],inactive
same,Potency,[3],inactive
CC(=O)N[C@@H](Cc1ccc(O)cc1)C(=O)O,outcome,[1],inactive
same,Potency,[3],inactive
O=C(O)Cc1ccc(CCNS(=O)(=O)c2ccc(Cl)cc2)cc1,outcome,[1],inactive
NS(=O)(=O)c1cc(-c2nn[nH]n2)c(NCc2cccs2)cc1Cl,outcome,[1],inactive
CNc1c2c(nn1C)CCCC2,outcome,[1],inactive
CN/C(=C\[N+](=O)[O-])NCCSCc1csc(CN(C)C)n1,outcome,[1],inactive
same,Potency,[3],inactive
O=C(/C=C/c1ccccc1)OCc1ccccc1,outcome,[1],inactive
CC1CC(OC(=O)c2ccccc2O)CC(C)(C)C1 (configuration not stated),outcome,[1],inactive
same,Potency,[3],inactive
C[C@@H]1CCC[C@H](C)N1,outcome,[1],inactive
same,Potency,[3],inactive
